In the supplement of paper PMC10338343:
± gives the standard deviation.

test system: MILI (PIWIL2) piRISC loaded with piRNA #1 (26 nt); assay: pre-steady-state target cleavage rate (min^-1); guide: piRNA #1 5'p-UGAGGUAGUAGGUUGUAUAGUAUCCA; MIWI and MILI are mouse PIWI proteins and EfPiwi is from a freshwater sponge; tags in brackets are library labels; higher = faster piRNA-guided slicing of the target; conditions: auxiliary factor: 500 nM mouse GTSF1
Procedure, shortened: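 The pre-steady-state cleavage rate was derived from a burst-and-steady-state fit of Cleave-'n-Seq data. For these assays, 1 nM active affinity-purified piRISC loaded with a single synthetic guide was mixed with […] a transcribed, DNA-blocked target RNA library in HEPES–potassium acetate buffer at 33 °C, with or without 500 nM GTSF1 partner protein, for 0–8 or 0–960 min. Sequencing counts of uncleaved targets were normalised to depth and to weakly complementary targets, and k3 was capped at 0.0001 min^-1 after three trials were pooled.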
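Note: 1 nM active piRISC with 0.1 nM target library at 33 °C single turnover.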

Sequence	pre-steady-state target cleavage rate
GGAGACCAUACUAAACAACCUAGUACCUCA	0.0362 ± 0.0083
GGAGACCUAACUAUAGUUCCUACUACCUCA	0.0706 ± 0.013
GGAGACCUAUGAAUACAUCCUACUACGUCA	0.00336 ± 0.0019
GGAGACGAACUAUACAACCUACUACCUCA	0.138 ± 0.012
GGAGACCUUAGUAUACAACGUACUACCUCA	0.0124 ± 0.0037
GGAGACGAUACUUUACAACCUACAACCUCA	0.0642 ± 0.013
GGAGACCUAUGUAUACAACCUACUACCCUCA	0.0911 ± 0.011
GGAGACCUAUGAUAUGAACCUACUACGCUCA	< 0.0001
GGAGACCUAUGAUAUCAAACUACUACCUCA	0.00495 ± 0.0026
GGAGACCAUACUAUACUUCCUACUACCUCA	0.226 ± 0.021
GGAGACCUAAGUAUACAACCUACUAGCUCA	0.0149 ± 0.0043
GGAGACCUAUCUAUACAACCUAGUACCACA	0.00922 ± 0.0045
GGAGACCUAUGAUAACAACCUAUCUACCUCA	0.00737 ± 0.0021
GGAGACCUAUGAAUACAACCUACUAGCCUCA	0.00742 ± 0.0038
GGAGACCUUCUAUACAACCUACUACCUCA	0.0879 ± 0.016
GGAGACCUUACUAUAGUUCCUACUACCUCA	0.113 ± 0.0093
GGAGACCUAUGAUUUCAAGCUACUACCUCA	0.00713 ± 0.0026
GGAGACCUAUGAUAUCUACCUACUACGUCA	< 0.0001
GGAGACGAUACUAUACAACCUACUAUCUCA	0.149 ± 0.014
GGAGACCUAACUUUACAACCUACUUCCUCA	0.0099 ± 0.0053

Sequence	pre-steady-state target cleavage rate
GGAGAGGAUACUAUACAACCUACAACCUCA	0.111 ± 0.015
GGAGUGGAUUCUAUACAACCAACUACCUCA	0.00438 ± 0.0023
GGAGACCUUACUAUACAACCUACAUCCUCA	0.0472 ± 0.0095
GGAGACCUAUCAAUAGAACCUACUACCUCA	0.0159 ± 0.0039
GGAGACCUUACUAUACAACCUUCUUCCUCA	0.00391 ± 0.0031
GGAGACCUAUGAUUACAAACUACUACCUCA	0.0225 ± 0.0059
GGAGACCUAUCUAUACAACCUACUUCCUGA	0.0608 ± 0.018
GGAGACCAUACUAUACAAACCUACUACCUCA	0.0045 ± 0.003
GGAGACCUAUGAUUACAACCUACGACCUCA	0.00452 ± 0.0036
GGAGACCUAUCUAUAGAUCCUACUACCUCA	0.144 ± 0.017
GGAGACCUAUGUAUACAACAUACUACCUCA	0.0179 ± 0.0028
GGAGACCUAACUAAACAUCCUACUACCUCA	0.216 ± 0.036
GGAGACCUAUGAUAUGUACUCUACUACCUCA	< 0.0001
GGAGACCUAUGAUAUGUUCCUACUACCAGA	< 0.0001
GGAGACGAUACUAUACAUGGUACUACCUCA	0.00601 ± 0.0019
GGAGACCUAACUAUACAUCCUACUUCCUCA	0.14 ± 0.044
GGAGACCUUACUUUACAACGUACUACCUCA	0.0199 ± 0.0047
GGAGUGGAUACUAUACAACGUACUACCACA	0.0255 ± 0.0047
GGAGUGCAUACUUUACAACCUACUACCUCA	0.166 ± 0.0083
GGAGAGGAUACUAAUGAACCUACUACCUCA	0.0555 ± 0.0058
